# Reference: PubChem BioAssay AID686978 (National Center for Advancing Translational Sciences (NCATS), 2013)
# Where “and” joins values, the source holds several entries; their conditions need not be identical. Identical values can stand only once. Among all 420,000 compounds or so, about 64,000 (15%) were called active. Not shown: some 27% with an inconclusive outcome. Calls come from the whole dose curve; as a rule, active = well fitted inhibition curve with a large enough effect; inconclusive = small, poorly fitted or top-dose-only effect; inactive = flat fitted curve, though single readings scatter. A selection follows. A call without a number means that no potency is given here. More than one record can exist for a structure, and the calls need not agree.
# Test: qHTS for Inhibitors of human tyrosyl-DNA phosphodiesterase 1 (TDP1): qHTS in cells in absence of CPT; note: nearly all actives have a fitted effect of over 55% in size
# Conditions: DT40 Tdp1-/- hTDP1 cells, no CPT, ATP luminescence, 48 h; activity change, negative = growth inhibition: at 46.2 µM (top of the series)
# Outline: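 Seeded 400 DT40-hTDP1 cells/well (vehicle DMSO, no 20 nM CPT); pinned compounds; ≥48 hr at 37 °C; CellTiter-Glo luminescence as viability measure.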
# Potency is the fitted concentration of half-maximal effect.
row,Compound,Potency
1,Cc1cc(C)c(NC(=O)CSc2nc3nccnc3c(=O)n2CCc2c[nH]c3ccccc23)c(C)c1,inactive
2,O=C(NC1=NCCS1)c1ccc(Cl)s1,inactive
3,COCCn1c(SCc2nc3cc(OC)c(OC)cc3c(=O)[nH]2)nnc1-c1ccncc1,inactive
4,Cc1cc(NC(=O)COc2ccc([N+](=O)[O-])cc2)no1,inactive
5,Cc1cccc(-n2cnc(C(=O)Nc3cccnc3)c2)n1,inactive
6,CN1CCN(c2cc(=O)n(-c3ccc(Cl)cc3)c(=O)[nH]2)CC1,inactive
7,COc1ccc(C(=O)N2CCCC(C(=O)c3ccccc3OC)C2)cc1OC (configuration not stated),inactive
8,COc1ccccc1N1CCN(C(=O)c2c(-c3c(Cl)cccc3Cl)noc2C)CC1,20.6 µM (active)
9,OC(Cc1ccc2ccccc2n1)c1ccc(Cl)c(Cl)c1 (configuration not stated),inactive
10,COc1ncnc2c1ncn2CCCNCCN1CCOCC1,inactive
11,CC(=O)OC[C@@H]1CN(Cc2ccccc2)C[C@H](n2cnc3c(NCc4ccco4)ncnc32)O1,inactive
12,Cc1cc(=O)oc2c(C(=O)c3ccccc3)c(OCC(N)=O)ccc12,inactive
13,CC(C)CC(=O)Nc1nnc(S(=O)(=O)N(C)c2ccc(Cl)cc2)s1,inactive and 326 nM (active)
14,CSc1nc(C)nc2c1c(=O)n(C)c(=O)n2C,inactive
15,COC(=O)N(C)C[C@@H]1OCc2cnnn2CCCC(=O)N([C@@H](C)CO)C[C@@H]1C,inactive
16,COc1ccc(CNC(=O)c2cc3c(=O)n4ccccc4nc3n(CC3CCCO3)c2=N)cc1 (configuration not stated),inactive
17,Cc1ccc(C)c(S(=O)(=O)c2nnn3c2nc(N2CCOCC2)c2sccc23)c1,23.1 µM (active)
18,COc1ccc(S(=O)(=O)Nc2cccnc2)c(Cl)c1Cl,inactive
19,CC(C)(C)NC(=O)C(=O)NN=C1CCCCCCC1,inactive
20,Cc1cc(C(=O)COc2ccccc2Cl)c(C)n1C1CC1,6.51 µM (active)
21,Cc1nc2cc(NC(=O)CSc3nc4c(C)cccc4cc3C#N)ccc2s1,inactive
22,COc1ccc2c(C)cc(SCC(=O)NCC3CCCO3)nc2c1 (configuration not stated),inactive

row,Compound,Potency
1,O=C(O)c1ccc2c(c1)C(=O)N(c1ccc(/C=C/C(=O)c3ccccc3)cc1)C2=O,inactive
2,O=c1nc(NO)ccn1C1CCCO1 (configuration not stated),inactive
3,CCOC(=O)c1cnc2sccn2c1=O,inactive
4,O=C(Nc1ccc2oc(-c3ccc4ccccc4c3)nc2c1)c1cccs1,23.1 µM (active)
5,CCC1(C)COC(c2ccc(OC)c(OC)c2)OC1 (configuration not stated),inactive
6,CCOc1cc(CNCc2ccccn2)ccc1OCC(=O)NC(C)(C)C,inactive
7,CC(=O)Nc1ccc(N2C(=O)C3C4C=CC(CC4)C3C2=O)cc1 (configuration not stated),inactive
8,Cc1cc(C)n(-c2cc(Oc3ccccc3)ncn2)n1,inactive
9,Cc1ccc(S(=O)(=O)NCc2cn3ccsc3n2)c(C)c1,inactive
10,CCOC(=O)C1=C(NC(=S)NC(=O)c2ccccc2)c2ccccc2CC1(C)C,inactive
11,COc1ccc(CC(=O)Nc2nc(-c3ccc(F)c(F)c3)cs2)cc1OC,6.51 µM (active)
12,CC(Nc1ccccc1)c1cccnc1 (configuration not stated),inactive
13,NS(=O)(=O)c1ccc(N2C(=O)C3C4CC(C(Br)C4Br)C3C2=O)cc1 (configuration not stated),inactive
14,COCCCn1c(C(=O)NC2CCCCC2)cc2c(=O)n3cccc(C)c3nc21,16.4 µM (active)
15,COc1ccc(NC(=O)c2ccco2)cc1NC(=O)c1ccc(C#N)cc1F,inactive
16,O=C(COC(=O)CNC(=O)c1ccco1)Nc1ccc(F)cc1,inactive
17,Cc1ccc(S(=O)(=O)CC(=O)Nc2c(C)n(C)n(-c3ccccc3)c2=O)cc1,inactive
18,Cc1noc(C)c1-c1nc(CSc2ccc(Cl)cc2)no1,inactive
19,CCc1cccc(C)c1NS(=O)(=O)c1cc(Br)cnc1N,18.4 µM (active)
20,CSc1ncccc1C(=O)OCc1ccc(Br)cc1,inactive
21,Cc1nn(C(C)(C)C)c(OC(=O)CC(C)C)c1S(=O)(=O)c1ccccc1,inactive
22,NC(=O)CC[C@@H]1NC(=O)[C@@H]2CCCN2C(=O)c2cc([N+](=O)[O-])cc(F)c2NCCC[C@@H](C(N)=O)NC1=O,inactive

row,Compound,Potency
1,COc1ccc(Cc2n[nH]c(=S)n2NC(=O)Nc2ccc(C)cc2)cc1,inactive
2,CN1CCN(S(=O)(=O)c2cccc(C(=O)Nc3sccc3C#N)c2)CC1,inactive
3,CNC(=O)c1csc(-c2ccccc2)n1,inactive
4,CC1CCCCN1CC(=O)NCc1ccc2c(c1)OCO2 (configuration not stated),inactive
5,C/C(=N/OC(=O)c1cccc(C(F)(F)F)c1)c1cnccn1,inactive
6,Cc1ccc(NC(=S)NC(=O)c2ccc(-c3ccccc3)cc2)cc1,4.61 µM (active)
7,CC(CCc1ccccc1)NC(=O)COC(=O)c1ccc(F)cc1 (configuration not stated),inactive
8,Cc1nnc(SCC(=O)NC(=O)NC2CCCC2)n1N,inactive
9,COc1ccc(NC(=O)CSc2nc3ccccc3c(=O)n2C)cc1,10.3 µM (active)
10,O=C(O)CCC(=O)Nc1ccc(OCC2CCCO2)cc1 (configuration not stated),inactive
11,COc1ccc(S(=O)(=O)N(CC(=O)N/N=C/c2ccccc2C(=O)O)c2ccccc2OC)cc1,inactive
12,COc1cc(Cl)cc(C2NC(=O)NC(C)=C2C(=O)NCc2ccccc2)c1O (configuration not stated),inactive
13,Cc1cnc(CN(C)C(=O)C2CCC(=O)N(CCc3cccc(F)c3)C2)[nH]1 (configuration not stated),inactive
14,Cc1ccc(-c2cn3c(n2)sc2cc(C(=O)NCc4cccs4)ccc23)c(C)c1,18.4 µM (active)
15,CCC(=O)Nc1ccccc1C(=O)N1CCN(Cc2ccccc2)CC1,inactive
16,CCCC(=O)C1=C(N(C)c2ccccc2)CC(C)(C)C(C(=O)OC)C1=O (configuration not stated),inactive
17,CCc1nn(CC(=O)N2CCN(CC)CC2)c(=O)c2cccn12,inactive
18,O=C1CC2(CCCC2)C(=O)N1CN1CCN(S(=O)(=O)c2ccc(F)cc2F)CC1,inactive
19,Cc1noc(C)c1S(=O)(=O)N(CC(=O)Nc1ccc2c(c1)OCCO2)c1ccc(C(C)C)cc1,14.6 µM (active)
20,Cc1ccc(C)c(S(=O)(=O)N2CC(=O)Nc3ccccc32)c1,inactive
21,Cc1ccc(-c2noc(CNC(=O)c3ccoc3C)n2)cc1,inactive
22,CN(CCC#N)c1ncnc2scc(-c3ccccc3)c12,14.6 µM (active)

row,Compound,Potency
1,COc1ccccc1N1CCN(CCN2C(=O)c3ccccc3C(C)(C)C2=O)CC1,26.6 µM (active) and 23.1 µM (active)
2,CCOc1ccc(-n2c(SC(C)C(=O)OC)nc3c(c2=O)SCC3)cc1 (configuration not stated),inactive
3,O=C(CSc1nnc(N2CCOCC2)n1-c1cccc(F)c1)N1CCN(c2ccccn2)CC1,inactive
4,CC1OC(OCC2OC(Oc3c(-c4ccc(O)c(O)c4)oc4cc(O)cc(O)c4c3=O)C(O)C(O)C2O)[C@@H](O)C(O)C1O (some centres not stated),inactive
5,CO/N=C(\C(=O)N[C@@H]1C(=O)N2C(C(=O)O)=C(COC(C)=O)CS[C@H]12)c1csc(N)n1 (stereo in doubt),inactive
6,COCCN1CCN(C(=O)c2sc3ncnc(NCC4CCCO4)c3c2C)CC1 (configuration not stated),inactive
7,O=S(=O)(c1cccc(-c2nnc3n2CCCCC3)c1)N1CCOCC1,inactive
8,CNC(=S)N1CCN(c2ccccn2)CC1,inactive
9,O=C(NC(=O)c1ccccc1N1CCCCC1)Nc1ccc(Br)cc1,inactive
10,O=C(Nc1cccc(-c2nc3ccccc3[nH]2)c1)c1ccc(C(=O)Nc2cccc(-c3nc4ccccc4[nH]3)c2)cc1,18.4 µM (active)
11,CN(C)C(=S)N=c1ssc(=S)n1Cc1ccco1,1.64 µM (active)
12,CCc1ccc(NC(=O)C2CCCN2S(=O)(=O)c2ccc3nc(-c4ccccc4)[nH]c3c2)cc1 (configuration not stated),23.1 µM (active)
13,CCC1(c2ccccc2)NC(=O)N(CC(=O)c2ccc3c(c2)OCO3)C1=O (configuration not stated),inactive
14,CC1CCCCC1NC(=O)CCS(=O)(=O)c1cccc2nonc12 (configuration not stated),inactive
15,O=C(Nc1c2c(nn1-c1ccccc1)CS(=O)(=O)C2)C1CCCC1,inactive
16,CCCc1cc(-c2n[nH]c(=S)n2Cc2ccccc2)cs1,29.1 µM (active)
17,c1csc(-c2nc(-c3ccncc3)no2)c1,inactive
18,CC(C)Oc1ccc(Oc2ccc(C(F)(F)F)cn2)cc1,inactive
19,NC(=O)c1oc2ccccc2c1NC(=O)Cc1ccccc1,inactive
20,O=C(CSc1ncn[nH]1)Nc1nsc(-c2ccccc2)n1,inactive
21,CCC(=O)Nc1ccc(C(=O)N2CCN(C(=O)c3ccco3)CC2)cc1,inactive
22,CNC(=O)c1ccc(-c2nc(CN3CCc4ccccc43)c(C)o2)cc1,20.6 µM (active)

row,Compound,Potency
1,COc1ccc(N2C(=O)NC(NS(=O)(=O)c3ccc(Cl)cc3)(C(F)(F)F)C2=O)cc1 (configuration not stated),inactive
2,CCS(=O)(=O)C1=NSC2=NC(=O)/C(=C\c3cc(C)n(-c4cccc(OC)c4)c3C)C(=N)N21,inactive
3,CC(C)(C)c1cc(NC(=O)NN2CCOCC2)nn1-c1c(Cl)cc(Cl)cc1Cl,14.6 µM (active)
4,CS(=O)(=O)c1cccc(-c2ccc3nncn3c2)c1,inactive
5,COc1ccc(C(=O)Oc2cc(/C=N/NS(=O)(=O)c3ccc(C)cc3)ccc2OC)cc1,inactive
6,COc1c(F)c(F)c(-c2csc(N)n2)c(F)c1F,inactive
7,COc1ccc(NC(=O)C2(C)Cc3c(-c4ccc(C(N)=O)cc4)ccnc3O2)cc1 (configuration not stated),inactive
8,CC(C)COC(=O)c1ccc(NC(=O)C2C3C=CC(C3)C2C(=O)O)cc1 (configuration not stated),inactive
9,Cc1ccccc1NC(=O)c1cc2c([nH]c1=O)CC(C)(C)CC2=O,inactive
10,O=C(CCNS(=O)(=O)c1ccccc1)NCCSc1ccc(Br)cc1,inactive
11,CCCNC(=O)C1CCN(c2nc3ccc(C)cc3[nH]2)CC1,inactive
12,CCN(CC)C(=O)CCC(=O)Nc1ccc(C(=O)OC)cc1,inactive
13,CCC(=O)OCc1c(C(F)(F)F)nn(C)c1Oc1cccc(C(F)(F)F)c1,inactive
14,O=C(NC1CCN(Cc2ccccc2)CC1)c1ccccc1F,inactive
15,CC(C)(C)C(=O)Nc1ccc(-c2cn3cccnc3n2)cc1,inactive
16,CC(C)Oc1ccc(/C=N/NC(=O)c2nnn(-c3nonc3N)c2CN(C)C2CCCCC2)cc1,inactive
17,CSCC[C@H](NC(=O)CCCn1nnc2ccccc2c1=O)C(=O)O,inactive
18,CCNC(=O)NC(=O)C(C)OC(=O)C1CCN(S(=O)(=O)c2ccccc2F)CC1 (configuration not stated),inactive
19,OC(CBr)C[n+]1cccc2cc(Br)ccc21 (configuration not stated),11.2 µM (active)
